For assay [1], the target named is human Histamine 1 Receptor (H1), HRH1 (gene 3269) (UniProt P35367). Put plainly: NVS_GPCR_hH1: NovaScreen (NVS) G Protein-Coupled Receptor Assay for human Histamine 1 Receptor (H1) (AID 2283268). In outline: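 Filter-based scintillation detection of radioligand binding to human H1, 1 h incubation; chemicals screened in duplicate at 25 uM, then concentration-response; signal loss relative to DMSO taken as activity.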

Assay [2] deals with human Adrenergic, Beta 1 Receptor (Adrb1), ADRB1 (gene 153) (UniProt P08588). Put plainly: NVS_GPCR_hAdrb1: NovaScreen (NVS) G Protein-Coupled Receptor Assay for human Adrenergic, Beta 1 Receptor (Adrb1) (AID 2283258). In outline: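 Membranes/protein extracted from human neuroepithelioma cells, radioligand competition binding read by filtration and scintillation 2 h post-dose. Single 25 uM duplicate screen, then concentration-response follow-up; DMSO as negative control.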

The target in assay [3] is human Adrenergic, Alpha 2c Receptor (Adra2C), ADRA2C (gene 152) (UniProt P18825). Put plainly: NVS_GPCR_hAdra2C: NovaScreen (NVS) G Protein-Coupled Receptor Assay for human Adrenergic, Alpha 2c Receptor (Adra2C) (AID 2283259). In outline:
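Screened first in duplicate at 25 uM, with actives then run as concentration series. Membranes from Sf9 cells were exposed for 1 h, and displacement of radioligand was counted after filtration, using DMSO as baseline.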

Assay [4] has as its target D(1A) dopamine receptor (Homo sapiens) (UniProt P21728). Put plainly: NVS_GPCR_hDRD1: NovaScreen (NVS) G Protein-Coupled Receptor Assay for human Dopamine Receptor D1 (DRD1) (AID 2283269). The method, boiled down:
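HEK293-derived receptor preparation; radioligand competitive displacement; 1 h; filtration + scintillation counting. DMSO = negative control/baseline. Primary: 25 uM, duplicate; secondary: concentration–response for actives.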

The target in assay [5] is human Dopamine Receptor D2 (DRD2), DRD2 (gene 1813) (UniProt P14416). Put plainly: NVS_GPCR_hDRD2s: NovaScreen (NVS) G Protein-Coupled Receptor Assay for human Dopamine Receptor D2 (DRD2) (AID 2283266). The method, boiled down:
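Test compound (25 uM, duplicate in the primary screen; concentration series at follow-up) competed with radioligand for human DRD2 in CHO-derived membrane protein. Filter-based scintillation counting was done 1.5 hours after dosing, with loss of signal analysed against DMSO.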

Assay [6] has as its target Beta-2 adrenergic receptor (Homo sapiens) (UniProt P07550). Put plainly: NVS_GPCR_hAdrb2: NovaScreen (NVS) G Protein-Coupled Receptor Assay for human Adrenergic, Beta 2 Receptor (Adrb2) (AID 2283261). In outline: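 Compounds screened in duplicate at 25 uM, then actives in concentration series. Human beta-2 receptor from CHO material, cell-free; radioligand displacement after 1 h measured by filtration and scintillation against DMSO baseline.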

Assay [7] has as its target Muscarinic acetylcholine receptor M1 (Homo sapiens) (UniProt P11229). Put plainly: NVS_GPCR_hM1: NovaScreen (NVS) G Protein-Coupled Receptor Assay for human Muscarinic, M1 Receptor (AID 2283270). The method, boiled down:
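Actives from a duplicate 25 uM single-point screen were retested in concentration series. Binding measured as displacement of a radioligand from CHO-derived receptor preparation, 1 h incubation, filtration and scintillation counting, analysed as signal loss against DMSO.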

Assay [8] addresses human Adrenergic, Alpha 2A Receptor (Adra2A), ADRA2A (gene 150) (UniProt P08913). Briefly: NVS_GPCR_hAdra2A: NovaScreen (NVS) G Protein-Coupled Receptor Assay for human Adrenergic, Alpha 2A Receptor (Adra2A) (AID 2283257). In outline: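 Displacement of a specific radioligand from HT29 membrane protein was counted by filter scintillation after 1 h. Compounds were screened in duplicate at 25 uM, and actives were retested in concentration series. Fitting was positive-direction against DMSO.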

Assay [9] deals with human Dopamine Receptor D4.4 (DRD4.4), DRD4 (gene 1815) (UniProt P21917). Put plainly: NVS_GPCR_hDRD4.4: NovaScreen (NVS) G Protein-Coupled Receptor Assay for human Dopamine Receptor D4.4 (DRD4.4) (AID 2283264). In outline: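 Filter-binding assay with a tritiated or iodinated ligand, cell-free receptor prepared from CHO, 1 hour. Loss of bound radioactivity versus DMSO; single 25 uM duplicate screen, then concentration-response for actives.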
Chain of human Dopamine Receptor D4.4 (DRD4.4), DRD4 (gene 1815) (P21917 whole entry, looked up): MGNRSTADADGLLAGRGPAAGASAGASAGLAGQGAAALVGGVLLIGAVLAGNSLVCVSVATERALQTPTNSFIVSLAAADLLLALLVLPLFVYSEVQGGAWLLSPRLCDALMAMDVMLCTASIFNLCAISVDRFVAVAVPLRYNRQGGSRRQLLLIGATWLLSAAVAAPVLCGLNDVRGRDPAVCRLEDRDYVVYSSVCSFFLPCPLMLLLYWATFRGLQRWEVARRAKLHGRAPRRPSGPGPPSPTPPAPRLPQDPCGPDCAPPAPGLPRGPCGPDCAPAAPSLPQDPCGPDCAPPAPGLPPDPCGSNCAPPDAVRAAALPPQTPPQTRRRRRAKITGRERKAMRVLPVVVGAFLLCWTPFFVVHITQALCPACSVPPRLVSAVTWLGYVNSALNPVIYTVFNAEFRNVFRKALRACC

Assay [10] concerns the target Muscarinic acetylcholine receptor M3 (Homo sapiens) (UniProt P20309). Briefly: NVS_GPCR_hM3: NovaScreen (NVS) G Protein-Coupled Receptor Assay for human Muscarinic, M3 Receptor (AID 2283272). In outline:
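Radioligand displacement binding on human M3 receptor in CHO-derived membranes, 1 h incubation, filter-based scintillation counting. Primary screen in duplicate at 25 uM; actives followed up in concentration series; loss of signal versus DMSO.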

Assay [11] addresses Muscarinic acetylcholine receptor M2 (Homo sapiens) (UniProt P08172). Briefly: NVS_GPCR_hM2: NovaScreen (NVS) G Protein-Coupled Receptor Assay for human Muscarinic, M2 Receptor (AID 2283273). In outline: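 Filter-based radiodetection read bound radioligand 1 h after dosing CHO-derived membrane protein. Single-concentration duplicates (25 uM) first, then concentration-response for actives; signal loss versus DMSO scored.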

Assay [12] addresses human Muscarinic, M4 Receptor, CHRM4 (gene 1132) (UniProt P08173). Briefly: NVS_GPCR_hM4: NovaScreen (NVS) G Protein-Coupled Receptor Assay for human Muscarinic, M4 Receptor (AID 2283274). In outline: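 Filter-based scintillation counting of radioligand bound to CHO-expressed human M4 preparations after 1 h; loss of signal fitted versus DMSO. Initial duplicate testing at 25 uM, concentration-response follow-up for actives.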

For assay [13], the target named is human Adenosine A2a Receptor (AdoRA2a), ADORA2A (gene 135) (UniProt P29274). Put plainly: NVS_GPCR_hAdoRA2a: NovaScreen (NVS) G Protein-Coupled Receptor Assay for human Adenosine A2a Receptor (AdoRA2a) (AID 2283256). The method, boiled down:
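HEK293-derived receptor preparation, radioligand displacement, 1.5 h, filtration + scintillation read. Loss of bound signal scored vs DMSO. Single-point 25 uM in duplicate first, then concentration-response for actives.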

In assay [14] the target is human Adrenergic, Beta 3 Receptor (Adrb3), ADRB3 (gene 155) (UniProt P13945). Briefly: NVS_GPCR_hAdrb3: NovaScreen (NVS) G Protein-Coupled Receptor Assay for human Adrenergic, Beta 3 Receptor (Adrb3) (AID 2283262). The method, boiled down:
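A cell-free filter binding assay read by scintillation counting, with displacement of a specific radioligand measured after 1 hour. The receptor source was SK-N-MC extracts (cells pretreated with isoproterenol and 8-bromo-cAMP). Compounds were first tested at 25 uM in duplicate and then in concentration series.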

For assay [15], the target named is Type-1 angiotensin II receptor (Homo sapiens) (UniProt P30556). Briefly: NVS_GPCR_hAT1: NovaScreen (NVS) G Protein-Coupled Receptor Assay for human Angiotensin II receptor type 1 (AT1) (AID 2283263). The method, boiled down:
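Hits from a 25 uM duplicate screen (threshold e.g. 30% inhibition) were run in concentration-response with 50 uM top concentration. Displacement of specific radioligand from KAN-TS membrane preparations measured after 3 h by filter scintillation, DMSO as baseline.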

For assay [16], the target named is human Neurokinin, NK2 Receptor, TACR2 (gene 6865) (UniProt P21452). Briefly: NVS_GPCR_hNK2: NovaScreen (NVS) G Protein-Coupled Receptor Assay for human Neurokinin, NK2 Receptor (AID 2283278).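 Also: actives reduce bound radioligand signal relative to DMSO baseline.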 In outline: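 Filter-based scintillation counting measured radioligand bound to receptor extracted from CHO cells, 4 hours after compound addition. Chemicals screened first at 25 uM in duplicate, with actives retested in concentration series relative to DMSO.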

Assay [17] has as its target human Neurotensin Receptor (NTS), NTSR1 (gene 4923) (UniProt P30989). Briefly: NVS_GPCR_hNTS: NovaScreen (NVS) G Protein-Coupled Receptor Assay for human Neurotensin Receptor (NTS) (AID 2283279). In outline: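 Compounds competed with a radiolabelled ligand for binding to CHO-derived human neurotensin receptor; bound signal counted after filtration, 1 h. Screened first at a single concentration of 25 uM in duplicate, then concentration series to 50 uM maximum for actives.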

This passage reports outcome and AC50 results from PubChem BioAssay (EPA / NIEHS).

Results filed as inconclusive are left out. Activity calls are given as the source filed them. The calls were made as follows: active = hit-call score of the fitted dose curve at least 0.9, where 1 is the maximum; inconclusive = response in the unintended direction; inactive = score below 0.9.

Chain of human Adrenergic, Beta 3 Receptor (Adrb3), ADRB3 (gene 155) (P13945 whole entry, looked up): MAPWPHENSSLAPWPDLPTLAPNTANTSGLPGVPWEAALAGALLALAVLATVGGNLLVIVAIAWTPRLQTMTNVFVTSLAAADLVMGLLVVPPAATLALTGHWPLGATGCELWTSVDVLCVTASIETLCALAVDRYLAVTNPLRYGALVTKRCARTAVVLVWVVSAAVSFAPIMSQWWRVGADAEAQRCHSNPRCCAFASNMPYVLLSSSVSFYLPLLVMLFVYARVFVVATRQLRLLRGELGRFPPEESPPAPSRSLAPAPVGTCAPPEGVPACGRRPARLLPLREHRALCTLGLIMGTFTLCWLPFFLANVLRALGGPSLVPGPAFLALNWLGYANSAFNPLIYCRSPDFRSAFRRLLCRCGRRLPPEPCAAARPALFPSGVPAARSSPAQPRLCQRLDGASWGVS
Chain of Muscarinic acetylcholine receptor M3 (Homo sapiens) (P20309 whole entry, looked up): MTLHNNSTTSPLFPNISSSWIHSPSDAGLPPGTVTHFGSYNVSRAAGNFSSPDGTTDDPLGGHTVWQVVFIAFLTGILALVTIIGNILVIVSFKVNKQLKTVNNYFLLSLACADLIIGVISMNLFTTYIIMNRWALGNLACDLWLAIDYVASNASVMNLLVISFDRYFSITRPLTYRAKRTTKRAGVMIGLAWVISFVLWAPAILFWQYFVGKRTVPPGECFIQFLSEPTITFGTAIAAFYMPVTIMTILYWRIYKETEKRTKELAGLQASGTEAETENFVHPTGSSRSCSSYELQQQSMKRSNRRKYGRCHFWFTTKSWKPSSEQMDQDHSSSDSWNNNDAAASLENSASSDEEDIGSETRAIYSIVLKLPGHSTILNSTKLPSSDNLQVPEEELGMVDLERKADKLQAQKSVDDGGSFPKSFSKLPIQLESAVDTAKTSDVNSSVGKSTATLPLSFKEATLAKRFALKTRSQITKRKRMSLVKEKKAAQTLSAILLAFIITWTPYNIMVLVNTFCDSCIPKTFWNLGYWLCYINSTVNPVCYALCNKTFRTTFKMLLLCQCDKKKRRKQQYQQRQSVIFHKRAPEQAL
Chain of Muscarinic acetylcholine receptor M1 (Homo sapiens) (P11229 whole entry, looked up): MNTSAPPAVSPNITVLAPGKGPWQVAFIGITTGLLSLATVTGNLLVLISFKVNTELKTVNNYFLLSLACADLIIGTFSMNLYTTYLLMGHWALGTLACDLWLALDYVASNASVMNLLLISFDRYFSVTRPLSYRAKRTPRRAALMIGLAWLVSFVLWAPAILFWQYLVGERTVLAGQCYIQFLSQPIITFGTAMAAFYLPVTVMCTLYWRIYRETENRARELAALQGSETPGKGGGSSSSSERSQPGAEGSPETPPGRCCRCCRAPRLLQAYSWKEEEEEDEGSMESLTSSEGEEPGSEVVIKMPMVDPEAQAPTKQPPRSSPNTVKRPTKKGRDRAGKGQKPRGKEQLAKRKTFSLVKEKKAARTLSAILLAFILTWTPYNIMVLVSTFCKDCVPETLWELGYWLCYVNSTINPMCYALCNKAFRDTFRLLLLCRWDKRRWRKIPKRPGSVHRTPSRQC
Chain of Muscarinic acetylcholine receptor M2 (Homo sapiens) (P08172 whole entry, looked up): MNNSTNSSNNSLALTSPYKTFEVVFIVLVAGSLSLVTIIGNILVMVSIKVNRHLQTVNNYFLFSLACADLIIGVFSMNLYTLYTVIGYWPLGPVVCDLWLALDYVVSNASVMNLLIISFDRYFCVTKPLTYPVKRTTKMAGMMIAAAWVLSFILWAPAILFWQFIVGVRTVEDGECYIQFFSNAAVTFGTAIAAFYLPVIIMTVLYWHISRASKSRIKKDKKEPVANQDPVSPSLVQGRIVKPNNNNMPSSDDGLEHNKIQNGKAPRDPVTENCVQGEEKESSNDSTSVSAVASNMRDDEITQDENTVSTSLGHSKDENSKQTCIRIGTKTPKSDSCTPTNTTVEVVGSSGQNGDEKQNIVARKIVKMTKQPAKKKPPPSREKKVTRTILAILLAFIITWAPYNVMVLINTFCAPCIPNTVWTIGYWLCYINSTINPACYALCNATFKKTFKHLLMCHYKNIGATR
Chain of human Adenosine A2a Receptor (AdoRA2a), ADORA2A (gene 135) (P29274 whole entry, looked up): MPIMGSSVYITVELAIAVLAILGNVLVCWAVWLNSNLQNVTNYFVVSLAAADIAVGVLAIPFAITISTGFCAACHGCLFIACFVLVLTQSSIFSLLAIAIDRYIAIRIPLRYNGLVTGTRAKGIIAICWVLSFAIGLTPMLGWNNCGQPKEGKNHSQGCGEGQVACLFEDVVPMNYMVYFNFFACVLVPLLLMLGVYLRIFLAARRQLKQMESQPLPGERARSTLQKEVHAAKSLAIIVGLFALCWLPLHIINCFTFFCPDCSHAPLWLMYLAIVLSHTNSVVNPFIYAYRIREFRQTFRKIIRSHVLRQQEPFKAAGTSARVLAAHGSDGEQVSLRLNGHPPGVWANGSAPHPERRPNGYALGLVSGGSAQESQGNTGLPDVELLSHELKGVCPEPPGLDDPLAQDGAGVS
Chain of human Adrenergic, Alpha 2c Receptor (Adra2C), ADRA2C (gene 152) (P18825 whole entry, looked up): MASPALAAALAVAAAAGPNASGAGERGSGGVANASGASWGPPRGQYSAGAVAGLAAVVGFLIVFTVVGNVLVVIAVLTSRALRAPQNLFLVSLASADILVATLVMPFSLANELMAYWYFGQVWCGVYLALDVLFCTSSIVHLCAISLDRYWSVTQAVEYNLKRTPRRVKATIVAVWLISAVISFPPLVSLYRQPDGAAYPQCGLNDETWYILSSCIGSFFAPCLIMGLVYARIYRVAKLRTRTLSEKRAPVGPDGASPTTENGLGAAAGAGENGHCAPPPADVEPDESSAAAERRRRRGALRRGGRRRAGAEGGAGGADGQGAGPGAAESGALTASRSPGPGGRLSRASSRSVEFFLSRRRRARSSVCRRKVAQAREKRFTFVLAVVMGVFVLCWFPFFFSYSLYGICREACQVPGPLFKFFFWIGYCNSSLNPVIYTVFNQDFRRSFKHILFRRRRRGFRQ
Chain of human Muscarinic, M4 Receptor, CHRM4 (gene 1132) (P08173 whole entry, looked up): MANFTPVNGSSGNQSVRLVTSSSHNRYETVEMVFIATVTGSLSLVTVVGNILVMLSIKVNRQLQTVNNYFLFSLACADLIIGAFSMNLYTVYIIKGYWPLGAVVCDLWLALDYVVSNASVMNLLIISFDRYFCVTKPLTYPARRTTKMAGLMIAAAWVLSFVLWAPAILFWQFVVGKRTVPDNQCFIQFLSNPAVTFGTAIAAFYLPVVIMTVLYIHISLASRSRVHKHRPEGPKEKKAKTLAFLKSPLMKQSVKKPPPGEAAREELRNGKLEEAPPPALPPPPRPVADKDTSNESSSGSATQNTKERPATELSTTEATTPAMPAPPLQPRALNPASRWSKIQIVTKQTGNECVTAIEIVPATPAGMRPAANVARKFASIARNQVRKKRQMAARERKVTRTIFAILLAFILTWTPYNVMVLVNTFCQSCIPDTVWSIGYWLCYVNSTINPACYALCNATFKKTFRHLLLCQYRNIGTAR
Chain of Beta-2 adrenergic receptor (Homo sapiens) (P07550 whole entry, looked up): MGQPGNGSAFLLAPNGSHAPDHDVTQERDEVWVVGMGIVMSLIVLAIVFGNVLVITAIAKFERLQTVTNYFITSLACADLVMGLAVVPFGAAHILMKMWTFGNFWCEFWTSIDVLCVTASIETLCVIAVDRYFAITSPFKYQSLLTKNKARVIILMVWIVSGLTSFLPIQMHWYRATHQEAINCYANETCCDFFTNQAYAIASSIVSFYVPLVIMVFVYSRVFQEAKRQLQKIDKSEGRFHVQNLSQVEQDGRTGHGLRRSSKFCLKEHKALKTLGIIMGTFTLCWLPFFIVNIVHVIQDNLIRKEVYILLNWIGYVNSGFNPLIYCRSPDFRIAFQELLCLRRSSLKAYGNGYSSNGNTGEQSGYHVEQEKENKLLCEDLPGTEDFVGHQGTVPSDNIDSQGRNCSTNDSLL
Chain of human Histamine 1 Receptor (H1), HRH1 (gene 3269) (P35367 whole entry, looked up): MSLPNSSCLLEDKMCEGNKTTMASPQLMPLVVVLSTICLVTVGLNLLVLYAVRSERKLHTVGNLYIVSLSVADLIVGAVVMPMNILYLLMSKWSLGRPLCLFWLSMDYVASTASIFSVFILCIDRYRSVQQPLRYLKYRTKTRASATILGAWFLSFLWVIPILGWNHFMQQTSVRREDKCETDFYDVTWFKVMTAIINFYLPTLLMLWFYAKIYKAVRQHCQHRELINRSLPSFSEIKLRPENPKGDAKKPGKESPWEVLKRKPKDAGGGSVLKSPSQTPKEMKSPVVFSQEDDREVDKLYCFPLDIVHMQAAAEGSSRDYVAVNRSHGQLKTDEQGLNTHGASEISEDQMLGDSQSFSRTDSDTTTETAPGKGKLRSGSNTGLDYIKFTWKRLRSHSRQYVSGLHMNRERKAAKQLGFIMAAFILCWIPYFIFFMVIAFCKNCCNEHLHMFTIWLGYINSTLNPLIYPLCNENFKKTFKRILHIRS
Chain of Type-1 angiotensin II receptor (Homo sapiens) (P30556 whole entry, looked up): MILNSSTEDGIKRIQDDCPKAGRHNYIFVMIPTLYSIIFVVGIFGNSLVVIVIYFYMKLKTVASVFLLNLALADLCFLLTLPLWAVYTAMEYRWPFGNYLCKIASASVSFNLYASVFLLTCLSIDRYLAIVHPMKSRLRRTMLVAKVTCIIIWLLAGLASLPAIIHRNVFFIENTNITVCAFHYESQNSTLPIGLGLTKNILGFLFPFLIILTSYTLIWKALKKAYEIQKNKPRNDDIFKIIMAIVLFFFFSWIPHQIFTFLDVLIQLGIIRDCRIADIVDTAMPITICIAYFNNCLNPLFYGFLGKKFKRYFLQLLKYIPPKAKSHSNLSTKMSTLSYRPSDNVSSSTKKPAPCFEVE

`Clc1nc(Cl)nc(Nc2ccccc2Cl)n1`: the call in [1] was inactive.

Turning to `CC(C)=CC1C(C(=O)OCc2coc(Cc3ccccc3)c2)C1(C)C` (configuration not stated), the values for the AC50 in assay [2], in assay [3] and in assay [4] were 25 µM (active), 25 µM (active) and 11.5 µM (active), respectively.

`OC(c1ccc(Cl)cc1)(c1ccc(Cl)cc1)C(Cl)(Cl)Cl`: in assay [5], the compound was called inactive.

`COC(=O)NS(=O)(=O)c1ccc(N)cc1`: the result in assay [6] and in assay [7] was inactive.

For `CCCN(CC)CC1COC2(CCC(C(C)(C)C)CC2)O1` (configuration not stated), the AC50 is 3.99 µM (active) in [8]; 7.95 µM (active) in [9]; 4.97 µM (active) in assay [7]; 8.78 µM (active) in assay [10]; 4.96 µM (active) in assay [11]; 3.3 µM (active) in assay [12]. Also, in [5], the compound was classed as inactive.

As to `Nc1cnn(-c2ccccc2)c(=O)c1Cl`, the AC50 in assay [13] was 32.6 µM (active).

Turning to `CC1(C)CON(Cc2ccccc2Cl)C1=O`, in [3], the compound was classed as inactive.

Regarding `CC(C)Oc1cccc(NC(=O)c2ccccc2C(F)(F)F)c1`, the result in [14] was inactive.

For the compound `CN/C(=N\[N+](=O)[O-])NCc1cnc(Cl)s1`, in assay [14], the call was inactive.

Turning to `Nc1c(Cl)c(F)nc(OCC(=O)O)c1Cl`, the call in assay [3] was inactive.

Regarding `Cc1cc(C)nc(Nc2ccccc2)n1`, the AC50 in assay [13] is 10.9 µM (active); in assay [10] it was 12.4 µM (active); in [11], 4.96 µM (active); in [12] it was 14.9 µM (active).

On to `COP(=S)(OC)SCn1nnc2ccccc2c1=O`, for which the compound was classed as inactive in assay [13], in assay [6] and in assay [1].

Take `N#Cc1c[nH]cc1-c1cccc2c1OC(F)(F)O2`: the compound was called inactive in assay [6], in assay [9] and in [7].

Turning to `Nc1c(Cl)c(Cl)nc(C(=O)O)c1Cl`, the outcome in assay [6] was inactive.

With `CC(C)Nc1nc(Cl)nc(NC(C)C)n1`, in assay [2], the AC50 was 6.34 µM (active).

For the compound `CC1(C)C(C=C(Cl)Cl)C1C(=O)OC(C#N)c1cccc(Oc2ccccc2)c1` (configuration not stated), the compound was classed as inactive in assay [15] and in assay [16].

Turning to `CN=C=S`, the compound was classed as inactive in assay [6].

Consider `O=C(O)c1c(Cl)ccc2cc(Cl)cnc12`, for which, in assay [14], the outcome was inactive.

In the case of `Cn1c(-c2ccccc2)cc(-c2ccccc2)[n+]1C`, the concentration at half-maximal activity (AC50) in [8] was 1.32 µM (active); in [3], 3.74 µM (active); in [7], 2.84 µM (active); in assay [10] it was 9.02 µM (active); in assay [11] it was 3.97 µM (active); in assay [12], 7.59 µM (active). Also, the outcome in assay [17] was inactive.

Broadly, the AC50 is the concentration at which the activity in the assay is half-maximal.
